MPTP inh: blocks calcium-induced mitochondrial swelling; isolated mouse mitochondria, Ca2+ swelling absorbance, 30 min; inhibition, % at 10 µM; 360,000 tested, 1.4% active;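 active = inhibition of 50% or more, scaled per plate between neutral and stimulator controls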;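 also: 0% = DMSO wells given calcium and 100% = 1 mM EGTA wells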
SKN-1 block: C. elegans SKN-1 inhibition. C. elegans VP596 Pgst-4::GFP/RFP ratio, acrylamide-induced, 24 h. inhibition, % at 21.8 µM. 360,000 tested, 0.49% active. AID 624304;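 active = interference check ratio from 0.5 to 1.5 plus GFP to RFP signal ratio inhibition reaching or exceeding a fixed threshold, cut at about 30% in these data, passing the limit was not always enough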
NRP1-CendR mod: alters CendR peptide binding to human NRP-1. FAM-RPARPAR peptide binding to NRP-1, fluorescence polarization. 360,000 tested, 0.85% active. AID 602438. inhibition, % at 25 µM;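 active = inhibition or corrected inhibition above about 18%, plus a signal ratio from 0.5 to 1.5, limit read from the data, passing the limit was not always enough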
F508del corr: correctors of CFTR F508del function in bronchial epithelial cells; activity (quench increase), % at 7.58 µM; 350,000 tested, 0.36% active; CFBE cells, YFP halide quenching; stimulated with forskolin plus potentiator P3; % fluorescence drop versus neutral controls;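 active = mean added fluorescence quench of at least 8% versus neutral control, with both replicates also reaching 8%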;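 also: cells transiently co-express mutant CFTR-F508del with the halide-sensitive YFP; corrector assay measuring rescue of mutant channel to the surface after 24 h compound exposure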
ATG4B inh: blocks human ATG4B protease cleavage of LC3 substrate; Q9Y4P1; ATG4B cleavage of LC3-PLA2, NBD-HPC fluorescence, 1 h; inhibition, % at 8.33 µM; 340,000 tested, 0.51% active; in the data active = inhibition above about 40%
ATG4B confirm: confirmation of human ATG4B inhibitors | ATG4B protease fluorescent substrate cleavage assay | 320 tested, 92% active | shares compounds with ATG4B inh | inhibition, % at 8.33 µM | AID 504757; in the data active = inhibition above about 39%
PLA2 counter: counter-screen for ATG4B inhibitors: human phospholipase A2; shares compounds with ATG4B inh; purified PLA2, NBD-C6-HPC fluorescence, 45 min; inhibition, % at 8.33 µM; 1,600 tested, 66% active; AID 588402; in the data active = inhibition above about 50%
* marks the source's active call; other numbers are inactive results; . = no result given. Rows were chosen to be rich in hits. Some 2.7% of all compounds tested hit in one or more screens of this group.

SMILES | MPTP inh | SKN-1 block | NRP1-CendR mod | F508del corr | ATG4B inh | PLA2 counter | others
COc1ccc(NC(=O)N(C)C[C@H]2Oc3ccc(NC(=O)Nc4ccc5c(c4)OCO5)cc3CC(=O)N([C@H](C)CO)C[C@H]2C)cc1 | . | . | . | 1 | . | .
O=C(c1ccco1)N1CCN(c2nc(C3CC3)nc3sc4c(c23)CCCC4)CC1 | -1 | 18 | -24 | . | 93* | 91*
NC(=O)C1CCCc2c1n(Cc1ccccc1)c1ccccc21 (stereo not given) | 1 | -11 | 8 | 0 | 84* | 88*
O=C(c1cc(COc2c(F)cccc2F)on1)N1CCC(c2ccccc2Cl)C1 (stereo not given) | 5 | 5 | 3 | -4 | 40* | 55*
COCCCNCCCOc1ccc(C)cc1Br | 2 | 10 | -1 | . | -5 | .
O=S(=O)(Nc1nc2c(s1)CCCC2)c1ccc2ccccc2c1 | -1 | -1 | -7 | . | -4 | .
O=C(c1ccc(OC2CCN(C/C=C/c3ccc(F)cc3)CC2)cc1)N1CCCC1 | -1 | -11 | 10 | 2 | 42* | 48 | ATG4B confirm=64*
CCNC(=S)N1CCN(c2nc(CC)nc3sc4c(c23)CCCC4)CC1 | 0 | 25 | 1 | -1 | 73* | 83*
Cc1ccccc1/C=C1\CCCc2ccccc2C1=O | 0 | 14 | 8 | . | 53* | 61*
CC(=O)Nc1ccc(-c2ccnc3c2CC(C(=O)Nc2cccc(C(C)=O)c2)O3)cc1 (stereo not given) | 1 | 11 | -1 | 1 | . | .
COCCCN1CCN(C2Cc3ccccc3Sc3ccc(Cl)cc32)CC1 (stereo not given) | -3 | -25 | -3 | . | 30 | .
CC(=O)N1CCN(c2ccc(C(N)=O)cc2[N+](=O)[O-])CC1 | 0 | 9 | -1 | 2 | -22 | .
CC(/C=C1\SC(=S)N(c2ccc(C(=O)O)cc2)C1=O)=C\c1ccccc1 | 32 | 0 | -124 | 3 | 52* | 47 | ATG4B confirm=44*
O=C(/C=C/c1ccc(OCCCF)cc1)NCc1cccc(Cl)c1 | -2 | 3 | 11 | . | 45* | 49
CCCN1[C@@H]2c3ccc(/C=C/c4ccccc4)c(=O)n3C[C@H]1[C@H](CO)[C@H]2C(=O)NCc1ccccn1 | . | . | . | 1 | . | .
COc1cc(C(=O)NCCC(=O)NCCN2CCOCC2)cc(OC)c1OC | -3 | -7 | -8 | -1 | 6 | .
C[C@@H]1CN([C@H](C)CO)C(=O)c2cc(C#CC3CCCCC3)cnc2O[C@@H]1CN(C)Cc1cncnc1 | . | . | . | 1 | . | .
O=c1c2ccccc2nc(SCc2ccccc2)n1Cc1ccco1 | 1 | 6 | -7 | . | 34 | .
COC(=O)c1ccc(CSc2nc3ccccc3c(=O)n2-c2ccccc2)o1 | 0 | -2 | -4 | . | 65* | 73*
COC(=O)c1ccc(C(=O)N2CCCC(Nc3ccc(C(C)C)cc3)C2)cc1 (stereo not given) | 2 | -2 | 12 | 0 | 81* | 82*
NC(=O)c1ccc(OCC(F)(F)C(F)(F)C(F)(F)C(F)(F)C(F)(F)C(F)F)cc1 | 1 | 0 | -5 | 3 | 91* | 92*
Cc1noc(C)c1S(=O)(=O)N(C)C[C@H]1OCCCC[C@H](C)Oc2ccc(NS(=O)(=O)c3cn(C)cn3)cc2C(=O)N([C@H](C)CO)C[C@@H]1C | . | . | . | -1 | . | .
O=C(O)c1cc(S(=O)(=O)Nc2ccccc2C(=O)O)ccc1O | 0 | 7 | -43 | . | -1 | .
COc1ccc(-n2c(C)c(C(C)=O)c3cc(OCC(N)=O)ccc32)cc1 | -2 | 5 | -3 | -1 | 50* | 58*
COc1ccc(S(=O)(=O)N(C)C[C@@H]2Oc3ccc(NS(=O)(=O)c4ccc(F)cc4)cc3C(=O)N([C@@H](C)CO)C[C@@H]2C)cc1 | . | . | . | 0 | . | .
SMILES | MPTP inh | SKN-1 block | NRP1-CendR mod | F508del corr | ATG4B inh | PLA2 counter | others
CC(C)NC(=O)N1CCCCN2[C@H](CO)[C@@H](c3ccc(C#Cc4ccccc4)cc3)[C@H]2C1 | . | . | . | -2 | . | .
CCCOc1ccc(C(=O)N/N=C/c2c[nH]c3ccc(Br)cc23)cc1 | 2 | 3 | 3 | 3 | -2 | .
CC(C)C1OC2(C)OC(=N)C1(C#N)C(C#N)(C#N)C2c1ccccc1 (stereo not given) | -1 | 42 | -14 | . | 12 | .
CC(C)c1cc(C(=O)Nc2cc(Cl)ccc2O)no1 | 44 | -13 | -8 | . | 18 | .
COc1ccc(C(CC(=O)NCc2ccccc2)C(C)C)cc1 (stereo not given) | 1 | 2 | 19 | -1 | 46* | 44 | ATG4B confirm=59*
CC1(c2ccc(NC(=O)c3ccccc3F)cc2)CC1(Cl)Cl (stereo not given) | 0 | 14 | 6 | -4 | 57* | 67*
O=C(NC(=S)Nc1ccc(Cc2ccncc2)cc1)c1ccccc1F | 1 | 11 | 5 | 1 | 52* | 56*
Cc1ccc(O)c(-c2cc(-c3ccccc3[N+](=O)[O-])[nH]n2)c1 | 5 | 13 | 20 | . | 73* | 67*
O=c1[nH]c(=S)[nH]c2c1C(c1ccc(Br)cc1)c1c([nH]c(=S)[nH]c1=O)O2 | 0 | -6 | -203 | -1 | 53* | 1 | ATG4B confirm=15
COc1ccccc1NS(=O)(=O)c1cc(NC(C)=O)ccc1N1CCCCC1 | -3 | -13 | 6 | -2 | -4 | .
COc1ccccc1N1CCN(C(=O)C2CC2)CC1 | 1 | -10 | 2 | 1 | -2 | .
Cc1sc2nc(C3CC3)nc(N3CCN(C(=O)c4ccccc4F)CC3)c2c1C | 0 | -4 | -6 | 0 | 54* | 71*
C[C@@H]1CCCCO[C@@H](CN(C)C(=O)C2CCCCC2)[C@H](C)CN([C@H](C)CO)C(=O)c2cc(NC(=O)Nc3ccccc3)ccc2O1 | . | . | . | 2 | . | .
CCN(Cc1ccccc1)C(=O)c1cccc(OC2CCN(C(=O)C3CC3)CC2)c1 | 0 | 1 | 10 | 3 | 43* | 34
Cc1nn(CC(=O)NCCCN2CCN(Cc3ccccc3)CC2)c(=O)c2cc(-c3ccccc3)nn12 | 12 | -4 | 8 | 2 | -8 | .
COc1ccc(/C=N\NS(=O)(=O)c2ccc(Br)cc2)cc1COc1ccccc1[N+](=O)[O-] | -1 | 10 | 1 | . | -4 | .
Cc1ccc(Nc2ccc(C(N)=O)cc2[N+](=O)[O-])cc1C | 8 | 6 | 12 | -2 | 65* | 65*
CO[C@H](CN(C)C(=O)c1cnccn1)[C@@H](C)CN([C@@H](C)CO)S(=O)(=O)c1ccc(Cl)cc1 | . | . | . | 0 | . | .
COc1ccc(NC(=O)CC(C)c2ccccc2)c([N+](=O)[O-])c1 (stereo not given) | 3 | 9 | -13 | . | 42* | 1
O=C(O)c1cc2c(cc1NC(=O)c1ccccc1C(F)(F)F)OCCCO2 | 0 | 1 | 5 | -2 | 63* | 63*

Screening data as filed in PubChem.
